High-throughput results: PubChem, National Center for Advancing Translational Sciences (NCATS)
Sampled rows, rich in hits. Any-hit rate of the full collection: about 18%.
TDP1 block – inhibitors of human tyrosyl-DNA phosphodiesterase TDP1. Potency, µM (doses to about 130 µM), usual class: inhibitors. Q9NUW8. recombinant TDP1, AlphaScreen DNA substrate cleavage. 0.28% of 350,000 active; further: nearly all actives have a fitted effect of over 40% in size
Target sequence (Q9NUW8 whole entry, looked up): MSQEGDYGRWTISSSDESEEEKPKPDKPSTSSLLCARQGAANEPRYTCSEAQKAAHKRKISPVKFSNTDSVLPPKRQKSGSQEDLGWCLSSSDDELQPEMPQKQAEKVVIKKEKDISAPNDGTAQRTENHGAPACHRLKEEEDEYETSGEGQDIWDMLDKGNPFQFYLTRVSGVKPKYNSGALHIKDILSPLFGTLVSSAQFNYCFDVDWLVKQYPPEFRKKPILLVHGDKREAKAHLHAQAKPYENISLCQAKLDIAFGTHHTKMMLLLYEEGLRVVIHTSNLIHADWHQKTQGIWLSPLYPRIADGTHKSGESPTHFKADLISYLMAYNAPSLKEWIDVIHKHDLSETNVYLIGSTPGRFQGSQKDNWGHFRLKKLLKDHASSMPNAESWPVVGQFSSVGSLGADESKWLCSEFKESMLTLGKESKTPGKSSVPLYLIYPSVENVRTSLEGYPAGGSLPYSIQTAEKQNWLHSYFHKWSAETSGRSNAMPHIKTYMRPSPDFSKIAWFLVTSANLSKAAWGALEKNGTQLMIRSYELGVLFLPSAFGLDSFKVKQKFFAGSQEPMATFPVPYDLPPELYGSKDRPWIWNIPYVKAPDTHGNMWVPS
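E. coli-derived human Tdp1, 1 nM final. Cpd preinc 15 min RT; substrate 15 nM final, 5 min RT; AS bead mix 10 ug/ml final, 10 min RT. Signal loss = tyrosine-FITC cleavage. No-enzyme wells = max signal.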
PLK1 PBD inh – PLK1 (human) polo-box domain binding inhibition; P53350; Plk1 PBD binding of FITC phosphopeptide, fluorescence polarization; Potency, µM, actives largely listed as inhibitors; 2.8% of 360,000 active; AID 720504; further: series mostly up to about 57 µM; nearly all actives have a fitted effect of over 65% in size
TDP1 cell noCPT – qHTS for Inhibitors of human tyrosyl-DNA phosphodiesterase 1 (TDP1): qHTS in cells in absence of CPT. DT40 Tdp1-/- hTDP1 cells, no CPT, ATP luminescence, 48 h. Potency, µM (highest dose often 46.2 µM), hits mostly inhibitors. 15% of 420,000 active. AID 686978, 2013; further: nearly all actives have a fitted effect of over 55% in size
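Growth kinetics read by CellTiter-Glo luminescence after ≥48 hr at 37 °C. Cells: DT40 Tdp1-/- stably carrying human TDP1, 400 per well, compound exposure in the absence of CPT (DMSO vehicle).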
GCN5L2 inh – GCN5L2 (KAT2A) acetyltransferase inhibition | Potency, µM (titrated, usually from 58.9 µM), most hits filed as inhibitors | GCN5L2 HAT assay, ThioGlo1 CoA-SH fluorescence | 0.21% of 390,000 active
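qHTS, 1536-well. 20nM enzyme, pH 7.5 HEPES/EDTA/Tween-20 buffer; 15 min compound preinc., RT. Start: 75uM H3(1-25), 70uM AcCoA, 50uM ThioGlo1. Read Ex340/Em540 at t=0 (autofluorescence flag) and t=20 min.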
DT40 TDP1 CPT – DT40-hTDP1 cell growth loss with CPT; chicken DT40 Tdp1-/-;hTDP1 cells + 20 nM CPT, ATP luminescence, 48 h; Potency, µM (titrated, usually from 46.2 µM), most hits filed as inhibitors; 12% of 420,000 active; AID 686979; further: nearly all actives have a fitted effect of over 55% in size
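Chicken DT40 Tdp1-/- cells stably complemented with human TDP1 were seeded at 400 cells/well in medium containing 20 nM camptothecin, exposed to pin-transferred compounds, and grown at 37 °C for at least 48 hr. Viability was read as ATP luminescence.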
VDR inh – inhibitors of human vitamin D receptor; P11473; VDR-SRC2-3 peptide fluorescence polarization, 2 h; Potency, µM, actives largely listed as inhibitors; 0.93% of 400,000 active
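Two reagent solutions held at 4 deg C in the dark were dispensed, compounds pinned at 23 nl, and the mixture incubated 2 h at room temperature. Read-out: fluorescence polarization of VDR–SRC2-3 peptide binding.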
A number is an active result; . = inactive; ? = inconclusive; / = no result given; ! = not active in a repeat; [ ] = another dose, or the depositor's remark. The call rests on the fitted dose curve; in most records, active means well fitted curve in the direction sought with a large enough effect; inconclusive means small, poorly fitted or top-dose-only effect, or another doubt; inactive means no such curve, though single readings can be large; an effect the other way counts as inactive or inconclusive.

SMILES | TDP1 block | PLK1 PBD inh | TDP1 cell noCPT | GCN5L2 inh | DT40 TDP1 CPT | VDR inh
NC(=O)c1cccc(-c2coc3c(C(=O)NCCc4ccccc4)cccc23)c1 | / | . | ? | / | ? | /
COc1cccc2cc(-c3nc(-c4cccs4)no3)c(=O)oc12 | . | / | . | . | . | .
COC(=O)CNC(=O)COC(=O)c1ccc(Cl)nc1 | . | . | . | . | . | .
CC(C)(C)N1C(=O)c2ccccc2NC(=O)C1C(=O)NCCc1ccccc1 (stereo not drawn) | / | . | ? | / | . | /
Cc1ccc(-n2nc3c(N4CCC(C(=O)NCCc5ccco5)CC4)nnc(C)c3c2C)cc1 | . | . | ? | . | 21µM | .
CC(=O)c1ccc(NS(=O)(=O)c2ccc([N+](=O)[O-])cc2)cc1 | / | . | . | / | . | .
CCOc1cccc2sc(N(CCN(CC)CC)C(=O)c3ccc(S(=O)(=O)N4CCCC4)cc3)nc12 | . | . | ? | . | ? | .
O=C(NC1CC(=O)N(c2ccc(F)cc2)C1)c1ccco1 (stereo not drawn) | . | / | . | . | . | .
O=C(CSc1nc2ccc(Cl)cc2[nH]1)NCCc1ccc(Cl)cc1 | . | . | ? | . | ? | .
Cc1nn(Cc2ccc(F)cc2)c(C)c1NC(=O)c1cc(-c2ccc3c(c2)OCO3)on1 | . | . | 13µM | . | ? | .
CCCCOc1ccc(C(=O)N(Cc2ccc(N(C)C)cc2)Cc2ccco2)cc1 | . | / | 13µM | . | ? | .
Cc1ccsc1-c1nc(CN2CCCC2c2ccc(F)cc2)c(C)o1 (stereo not drawn) | . | . | . | . | . | .
CN(c1ccccc1)S(=O)(=O)c1cccc(NC(=O)c2ccncc2)c1 | . | . | 8.2µM | . | 6.5µM | .
COc1ccccc1/C=C/c1ccc2ccccc2n1 | / | / | 16µM | / | ? | /
COc1cc2c(cc1OC)CN(C1CCC(C)CC1)CC2 (stereo not drawn) | . | . | . | . | . | .
N#Cc1ccc(OC(=O)c2cc(-c3ccc4c(c3)OCCO4)on2)cc1 | . | / | . | . | . | .
O=C(CCCn1c(=O)c2cccn2c2ccccc21)Nc1cccc(Cl)c1 | . | / | 18µM | . | ? | .
O=C(Nc1nc2c(Cl)cccc2s1)c1ccc([N+](=O)[O-])o1 | / | ? | 16µM | . | 21µM | .
Cc1ccc(CSc2nc3ccncc3n2Cc2nc(-c3ccccc3C)oc2C)cc1 | . | / | ? | . | ? | .
CCOc1ccc(C2=Nn3c(nnc3-c3ccc(OC)cc3)SC2)cc1 | . | . | 2.59µM | . | 2.06µM | .
NNC(=O)[C@H](Cc1ccccc1)NC(=O)NCCc1ccccc1 | / | . | . | . | . | .
Cc1ccc(NC(=O)c2cc(S(=O)(=O)N3CCc4ccccc43)cn2C)c(Cl)c1 | . | / | 12µM | ? | ? | .
CC(C)N1CCc2c(sc(NC(=O)Cc3ccccc3)c2C(N)=O)C1 | / | . | . | . | . | .
CC(=O)c1ccc(N2CCN(C(=O)C3CCN(S(=O)(=O)c4cccs4)CC3)CC2)cc1 | . | . | 13µM | . | ? | .
CCCCNC(=O)O[C@@H]1C[C@@H]2CCN3C(=O)CCC[C@H]([C@H]1CC)[C@H]23 | / | ? | 10µM | . | 14.1µM | ?
CCCCNC(=O)c1sc2nc(C)cc(COC)c2c1-n1cccc1 | . | . | 26µM | . | 16µM | .
CCOC(=O)c1sc2nc(CC(=O)OC)nc(NCCN3CCOCC3)c2c1C | . | . | ? | . | . | .
CC(=O)c1ccc(NS(=O)(=O)c2c(C)nc3scc(C)n3c2=O)cc1 | .[12.3 µM] | / | . | . | . | .
CC(=O)N1CCCc2cc(S(=O)(=O)N3CCC(C(=O)N(Cc4ccccc4)C(C)C)CC3)ccc21 | . | / | ? | . | 23µM | .
